Nrf2 ARE act – qHTS of Nrf2 Activators; Potency, µM (highest dose often 46.1 µM), actives largely listed as activators; AREc32 ARE-luciferase reporter (MCF7-derived line), luminescence, 24 h; 0.31% of 410,000 active; further: nearly all actives have a fitted effect of over 65% in size
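Luminescent ARE reporter assay in AREc32_Fluc cells: overnight plating at 37 deg C, 24 hr compound incubation, Steady-Glo added, 30 min RT before reading.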
Nrf2 inh – Nrf2 qHTS screen for inhibitors | A549 ARE-Fluc reporter, luciferase luminescence, 18-24 h | AID 504444, 2011 | 2.1% of 360,000 active | Potency, µM (highest dose often 46 µM), hits mostly inhibitors; further: nearly all actives have a fitted effect of over 60% in size
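Reporter: ARE-Fluc in A549. Exposure: 18-24 h, 37 °C, 5% CO2, 5% FBS OPTI-MEM. Readouts: fluorescent cytotoxicity (CellTiter-Fluor), then luminescent Nrf2 signal after BugLite.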
LDHA block – qHTS assay for inhibitors of human lactate dehydrogenase; L-lactate dehydrogenase A chain (Homo sapiens), P00338; purified LDHA, NADH/diaphorase-resazurin fluorescence; stronger effect = lower value; activity change, % (values are at about 110 or 230 µM); 0.15% of 480,000 active; AID 1347041, 2019; in the data active means activity change below about -30%; inconclusive means mostly about -25% to -30%
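Remaining NADH was detected by diaphorase (0.133 mg/mL) converting 37 µM resazurin to fluorescent resorufin, read at 0 and 20 minutes. The preceding 5-minute room-temperature reaction used 2 nM LDHA, 0.2 mM sodium pyruvate and 0.06 mM NADH at pH 7.4.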
IDH1 R132H inh – qHTS for Inhibitors of mutant isocitrate dehydrogenase 1 (IDH1): qHTS; Potency, µM (highest dose often 76.6 µM), hits mostly inhibitors; 0.093% of 390,000 active; Isocitrate dehydrogenase [NADP] cytoplasmic (Homo sapiens), O75874; AID 602179, 2012; IDH1-R132H enzyme, NADPH consumption, diaphorase/resazurin fluorescence; further: nearly all actives have a fitted effect of over 65% in size
Target sequence (O75874 whole entry R132H, stated change not applied): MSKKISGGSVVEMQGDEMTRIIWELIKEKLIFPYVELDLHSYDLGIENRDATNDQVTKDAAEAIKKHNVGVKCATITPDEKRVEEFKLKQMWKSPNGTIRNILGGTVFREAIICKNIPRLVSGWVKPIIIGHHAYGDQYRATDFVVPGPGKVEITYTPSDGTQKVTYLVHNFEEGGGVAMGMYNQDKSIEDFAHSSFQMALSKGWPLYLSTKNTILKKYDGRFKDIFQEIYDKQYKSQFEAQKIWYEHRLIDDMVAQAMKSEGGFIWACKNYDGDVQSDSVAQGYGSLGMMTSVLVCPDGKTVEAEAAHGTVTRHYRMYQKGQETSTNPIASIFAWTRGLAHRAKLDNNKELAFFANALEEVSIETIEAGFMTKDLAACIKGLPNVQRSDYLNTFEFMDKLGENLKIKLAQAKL
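IDH1-R132H (0.5 ug/mL) preincubated 30 min with compound, then NADPH (0.016 mM) and alpha-KG (2 mM) added; 80 min at RT, pH 7.5. Remaining NADPH coupled via diaphorase/resazurin to fluorescence (540/590 nm); concentration-response curves normalized to no-enzyme control.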
A549 tox – Nrf2 qHTS screen for inhibitors: counterscreen for cytotoxicity; A549 ARE-Fluc cells, CellTiter-Fluor viability, 18-24 h; Potency, µM (doses to about 46 µM), hits mostly inhibitors; 0.16% of 390,000 active; AID 504648, 2011
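A549 ARE_Fluc cells in 5% FBS OPTI-MEM were exposed to compounds in concentration-response for 18-24 h at 37 deg C. Viability was read by CellTiter-Fluor fluorescence (Ex 405/Em 525) after 30 min, before the luciferase read.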
12-LOX inh – Primary qHTS assay for inhibitors of human arachidonate 12S-lipoxygenase (ALOX12): Round 2; Polyunsaturated fatty acid lipoxygenase ALOX12 (Homo sapiens), P18054; purified 12hLO, xylenol orange hydroperoxide absorbance; Potency, µM (doses to about 108 µM), hits mostly inhibitors; 1.1% of 580,000 active; AID 1671190, 2021
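Hydroperoxide product was detected by ferrous iron/xylenol orange as the 573 to 405 nm absorbance ratio. Arachidonic acid at 40 uM (final) was turned over for 30 min at room temperature by 150 nM human 12hLO, pH 7.0 Hepes buffer, after 15 min compound preincubation.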
Resorufin autofl – qHTS for Inhibitors of mutant isocitrate dehydrogenase 1 (IDH1): Cherrypicks Autofluorescence Interference; shares compounds with IDH1 R132H inh; Resorufin detection reagent fluorescence interference, cell-free; inhibition of signal, % at 51.2 µM; 750 tested, under 10 active
WT IDH1 inh – qHTS for Inhibitors of mutant isocitrate dehydrogenase 1 (IDH1): Cherrypicks in WT IDH1; shares compounds with IDH1 R132H inh; WT IDH1 enzyme, NADPH diaphorase/resazurin fluorescence; 9% of 750 active; Potency, µM (top dose mostly 115 µM), hits mostly inhibitors; further: nearly all actives have a fitted effect of over 55% in size
Target sequence (O75874 whole entry, looked up): as the sequence (O75874 whole entry R132H, stated change not applied) above, with H132R counted along it
mIDH1 confirm – qHTS for Inhibitors of mutant isocitrate dehydrogenase 1 (IDH1): Confirmation of Cherrypicks | shares compounds with IDH1 R132H inh | IDH1 R132H enzyme, NADPH diaphorase/resazurin fluorescence | Potency, µM (doses to about 76.6 µM), hits mostly inhibitors | 83% of 750 active | AID 624002, 2012; further: nearly all actives have a fitted effect of over 50% in size
A number is an active result; n = inactive; u = inconclusive; x = not tested or not shown; [ ] = remark or other dose. This is a sample that favours compounds with a hit; in the whole collection about 2.7% have one here. Unless noted, the call rests on the fitted dose curve; in most records, active means well fitted curve in the direction sought with a large enough effect; inconclusive means small, poorly fitted or top-dose-only effect, or another doubt; inactive means no such curve, though single readings can be large; an effect the other way counts as inactive or inconclusive.

SMILES	Nrf2 ARE act	Nrf2 inh	LDHA block	IDH1 R132H inh	A549 tox	12-LOX inh	Resorufin autofl	WT IDH1 inh	mIDH1 confirm
C=CCOc1ccc(Br)cc1/C=C(/C#N)C(=O)Nc1ccccc1C(F)(F)F	x	x	n	x	x	u	x	x	x
CCCc1cc(=O)n2c(C(=O)NCc3ccccc3)c(C(=O)Nc3cccc(C)c3C)sc2n1	x	x	n	x	x	u	x	x	x
Cc1cc(C)cc(OCCSc2nc(-c3ccc(C(C)(C)C)cc3)nc3cc(=O)[nH]n23)c1	n	n	n	u	n	n	n	u	25µM
Cc1ccc(S(=O)(=O)CCc2nnc(NC(=O)CCl)s2)cc1C	u	u	n	u	n	n	n	n	31.6µM
FC(F)(F)c1cccc2c(Cl)ccnc12	x	x	n	x	x	n	x	x	x
O=S(=O)(NCC(Nc1ccc(Cl)cc1)c1ccccc1)c1ccccc1 (centres undefined)	n	u	n	u	u	u	n	n	22µM
Cc1ccc(/C=C/C(=O)c2ccc([N+](=O)[O-])o2)cc1	u	n	n	35.5µM	n	n	n	u	8.91µM
CCOC(=O)c1c(NC(=O)COC(=O)c2ccccc2NC)sc(C(=O)N(C)C)c1C	n	u	n	12µM	n	n	n	n	4.5µM
CCOc1ccc(NC(=O)CN2C(=O)C(c3ccccc3)=NC23CCC(C)CC3)cc1 (centres undefined)	n	u	n	22.4µM	u	n	n	n	15.8µM
COc1ccc(C2=Nn3c(nnc3-c3ccccc3OC)SC2)cc1OCC1CC1	n	u	n	x	n	35µM	n	n	45µM
CCOc1ccc(C2c3c(-c4cc(C)ccc4O)n[nH]c3C(=O)N2Cc2cccnc2)cc1OCC (centres undefined)	n	n	n	u	n	n	n	n	35µM
Cc1ccc(N(C(=O)c2sc(C)nc2C)C(C(=O)NCc2ccco2)c2ccccc2)cc1 (centres undefined)	n	n	n	u	n	n	n	n	35µM
COc1ccc(N2CCN(C(=S)Nc3ccccc3)CC2)cc1	n	n	n	n	n	n	x	x	x
O=C(Nc1ccccn1)c1cnc2ccccc2n1	x	x	n	x	x	n	x	x	x
O=C(CC1CCCC1)N1CCC(OC2CCN(Cc3ccccc3)CC2)CC1	x	x	x	x	x	n	x	x	x
CN(C)S(=O)(=O)c1ccc(N2CCCCC2)c(C(=O)OC(C(=O)NC2CC2)c2ccccc2)c1 (centres undefined)	x	x	n	x	x	u	x	x	x
Cc1ccc(C(C(=O)NC2CCCC2)N(Cc2ccc(F)cc2)C(=O)c2snc(C(N)=O)c2N)o1 (centres undefined)	n	u	n	u	n	n	n	n	u
COc1ccc(Nc2ccc([N+](=O)[O-])c3cnccc23)cc1	x	x	n	x	x	n	x	x	x
Clc1ccc2oc([C@H]3CCN(Cc4cccs4)C3)nc2c1	x	x	x	x	x	n	x	x	x
O=C(COc1ccc(Cl)cc1Cl)Nc1ccc(CN2CCOCC2)cc1	n	u	n	n	n	n	x	x	x
CC1=C(C(=O)OCc2ccccc2)C(c2cccc(Br)c2)NC(=O)N1 (centres undefined)	n	n	n	n	n	n	x	x	x
COc1ccc(-n2cc(CN3CCCN(C)CC3)c(-c3cccc(F)c3)n2)cc1	x	x	x	x	x	n	x	x	x
COc1cccc(NC(=O)COc2ncnc3sc(C)c(C)c23)c1	n	n	n	n	n	u	x	x	x
CCNC(=O)NC(=O)C(C)OC(=O)c1cc(C)nc2ccccc12 (centres undefined)	x	x	n	x	x	n	x	x	x
CC[C@]12c3[nH]c4cc(-c5ccco5)ccc4c3CCN1C(=O)[C@@H](CC(=O)NC/C=C(\C)CCC=C(C)C)C[C@@H]2C(=O)N1CCN(C(=O)C2CC2)CC1	n	u	n	35µM	u	u	n	n	n
SMILES	Nrf2 ARE act	Nrf2 inh	LDHA block	IDH1 R132H inh	A549 tox	12-LOX inh	Resorufin autofl	WT IDH1 inh	mIDH1 confirm
CCOC(=O)c1c(-c2ccc(-c3ccccc3)cc2)csc1NC(=O)CCN1CCOCC1	n	u	n	n	n	n	x	x	x
COc1ccc(C(C(=O)NC2CCCC2)N(C(=O)c2snc(C(N)=O)c2N)c2cc(C)ccc2OC)cc1OC (centres undefined)	n	u	n	u	n	n	n	n	32µM
CC(C)CCSc1nc(N2CCOCC2)c2c(c1C#N)CC(C)(C)OC2	n	u	n	16µM	u	n	n	n	7.9µM
O=C(O)/C=C/c1ccc(-c2ccccc2)o1	x	x	n	x	x	u	x	x	x
CCOc1cccc(N(C(=O)Cc2cccs2)C(C(=O)NC2CCCCC2)c2cccn2C)c1 (centres undefined)	n	n	n	u	n	n	n	n	16µM
CS(=O)(=O)N(CC(=O)N1CCc2ccccc2C1)c1ccccc1Cl	x	x	n	x	x	n	x	x	x
Cc1cc(NC(=O)CCC(=O)N(c2cccnc2)C(C(=O)NC2CCCC2)c2ccccc2)no1 (centres undefined)	n	n	n	u	n	n	n	n	u
N#CC1=C(N)C(C#N)(C#N)C(c2ccncc2)C2CN(C(=O)OCc3ccccc3)CC=C12 (centres undefined)	u	23µM	n	46µM	n	n	n	n	45µM
c1ccc(N(c2ccccc2)c2nc(N3CCCC3)nc(-n3ccnc3)n2)cc1	n	23µM	n	9.3µM	u	n	n	n	6.3µM

Screening results (PubChem)
